# The panel holds about 83,000 compounds, 20% with a hit somewhere; the sample as a whole holds those more often.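 Compound tested at a single concentration for 48 hours in 96-well plates; a percent growth value below 10 was scored as active.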 The source made the active and inactive calls.
# Test system: MCF7 breast
# Assay: NCI-60 one-dose screen, 48 h (100 = growth as untreated, 0 = no growth, -100 = all killed)
# Settings: 10 µM unless noted
# Description: Growth inhibition of the MCF7 human tumor cell line is measured as a screen for anti-cancer activity. Cells are grown in 96 well plates and exposed to the test compound for 48 hours. Compounds are tested at a single concentration, which is 10^-5 M for most compounds. The reported endpoint is percent growth (GI% or GIPRCNT), where numbers from 0 - 100% represent growth inhibition, and numbers from -100% - 0 represent cell death. For example, a value of 40 represents 60% growth inhibition. A value of 0 means no net growth occurred over the course of the experiment. A value of -40 indicates 40% of cells at the beginning of the experiment died by the end of the experiment. A value of -100 means all cells are dead at the end of the experiment.
# NCI-60 Human Tumor Cell Lines Screen was performed using the standard one-dose NCI protocol, which is described in more detail at https://dtp.cancer.gov/discovery_development/nci-60/default.htm.
# Compounds with GIPRCNT values below 10 were considered active. Activity score was based on GIPRCNT using the following formula: […]
# Score is 0 for GIPRCNT values of 100 or above, 50 for GIPRCNT values of 0, and 100 for GIPRCNT values of -100.
row,SMILES,growth
1,Nc1n[nH]c2ccc([C@@H]3Nc4cc5[nH]ncc5cc4[C@H]4C5CCC(C5)[C@@H]34)cc12 (stereo not given in full),12.3% (inactive)
2,CC(C)CSc1oc(-c2ccccc2)nc1S(=O)(=O)c1ccccc1,92.3% (inactive)
3,C=CC(=O)NCCOc1cccc(Nc2cc(NCCCNC(=O)C3CCC3)c(Br)cn2)c1,1.91% (active)
4,CCOC(=O)c1c(-c2ccccc2)n2c(=O)cc(C)c3c(O)c(O)cc1c32,29.9% (inactive)
5,C[Se]C(=O)CC1=C2C=C(F)C=CC2/C(=C\c2ccc(S(C)=O)cc2)C1C (stereo not given),15.5% (inactive)
6,CCn1cc(C2=C(c3cn(C)c4ncccc34)C(=O)NC2=O)c2cccnc21,38.3% (inactive)
7,O=C1Nc2ccc(F)cc2/C1=C\c1nc(-c2ccccc2F)n2ccccc12,47.9% (inactive)
8,CCN(CC)CCN(CCN(CC)CC)c1ccccc1,100% (inactive)
9,COc1cc(C2Cc3ncccc3-c3[nH]c(=O)c4cccnc4c32)cc(OC)c1OC (stereo not given),16% (inactive)
10,COc1ccc(Nc2ncc(C(N)=O)c(NCCCNC(=O)C3CCC3)n2)cc1,64% (inactive)
11,CN(C)c1ccc(/C=C2/C=C(c3ccccc3)OC2=O)cc1,56.6% (inactive)
12,CC(C)C[C@@H](C(=O)N[C@H](C(=O)OC1CCCC1)c1ccccc1)[C@H](O)C(=O)NO,43.3% (inactive)
13,C=C(c1ccc(C(=O)O)cn1)c1cc2c(cc1C)C(C)(C)CCC2(C)C,65.6% (inactive)
14,CCCCC(=O)Nc1ncc(Cc2ccccc2Cl)s1,17.8% (inactive)
15,CCN(CC)CCCNCc1cc(-c2ccccc2)nc2cc(Cl)ccc12,23% (inactive)
16,COc1cc(C#Cc2ccc(=O)oc2C#Cc2ccccc2)cc(OC)c1OC,44.6% (inactive)
17,COc1ccc(C/C(C)=C(/c2ccc(OCCN3CCCCCC3)cc2)c2ccc(OC(=O)NCc3ccccc3)cc2)cc1,29.9% (inactive)
18,Cc1ncc(C(=O)Nc2ccc(CN3CCN(C)CC3)c(C(F)(F)F)c2)cc1C#Cc1cnc(N)c2cnccc12,-73.7% (active)
19,COc1cc(/C=C/c2cc(/C=C/c3ccc(O)c(OC)c3)n(C(=O)Nc3ccc(F)cc3)n2)ccc1O,9.49% (active)
20,COc1ccc(-c2cc(C(=O)N3N=C(c4ccc(N)cc4)CC3c3ccccc3)c3ccccc3n2)cc1 (stereo not given),24.1% (inactive)

row,SMILES,growth
1,CCN1C(=O)N(CC)C2C1NN=C1SCC(=O)N12 (stereo not given),18% (inactive)
2,CCCCc1oc2ccccc2c1C(=O)c1ccc(O)cc1,104% (inactive)
3,COc1ccc(C2=CN3CC=CCC3CC2=O)cc1 (stereo not given),105% (inactive)
4,CC(C)c1ccc(-n2c(=S)[nH]c3sc4c(c3c2=O)CCC(=O)C4)cc1,85.4% (inactive)
5,CC1O[C@@H]2C[C@@](O)([C@H]1O)n1c3ccccc3c3c4c(c5c6ccccc6n2c5c31)C(=O)NC4=O (stereo not given in full),22.3% (inactive)
6,CNC(=O)c1c(NC(=O)c2ccc(C(C)(C)C)cc2)sc2c(CN(C)C)c(O)ccc12,-43.2% (active)
7,C=CCn1c(SCC(=O)Nc2ccc(C(=O)/C=C/c3ccc(OC)cc3)cc2)nnc1-c1ccccc1,20% (inactive)
8,NC(CSC(c1ccccc1)(c1ccccc1)c1ccc2c(c1)OCO2)C(=O)O (stereo not given),10.3% (inactive)
9,Cn1cc(-c2nc(-c3c[nH]c4ccncc34)cs2)c2cc(Br)ccc21,-72.4% (active)
10,CC(C)=CC(=O)N[C@@H]1CC2CCC3C(CC[C@@]4(C)C3CC[C@@H]4C(C)N(C)C)[C@@]2(C)C[C@@H]1O (stereo not given in full),33.9% (inactive)
11,COc1cc(C2C3=C(COC3=O)N(CCO)c3cc4c(cc32)OCCO4)cc(OC)c1OC (stereo not given),11.2% (inactive)
12,CCOC(=O)N1CCN(S(=O)(=O)c2oc(-c3ccc(Cl)cc3)nc2C#N)CC1,62.2% (inactive)
13,O=C(CCC(=O)c1nc2ncccc2[nH]1)NN1C(=O)CSC1c1ccc(Cl)cc1 (stereo not given),87% (inactive)
14,Cc1cccc(-n2c(C)nc3ccc(N4CCCNC4=O)cc3c2=O)c1,97.8% (inactive)
15,CN1CCN(Cc2cc(NC(=O)c3cccc(C#Cc4cccc5[nH]nc(N)c45)c3)cc(C(F)(F)F)c2)CC1,-23.4% (active)
16,CC/C(Cc1ccccc1)=C(\c1ccc(OCCN2CCCCCC2)cc1)c1ccc(OC(=O)NCc2ccccc2)cc1,13.7% (inactive)
17,CN1CCN(c2ccc3c(c2)nc(NNC(=O)c2cnccn2)c2cccn23)CC1,13.8% (inactive)
18,CCN(CC)CCOc1ccc(Nc2ncc3cc(-c4ccc(O)cc4)c(=O)n(C)c3n2)cc1,51.5% (inactive)
19,CCCC(O)Cn1ncc(C(=O)OCC)c1NC(=O)NCc1cccc(F)c1 (stereo not given),91.8% (inactive)
20,COC(=O)C1=Nc2ccc(F)cc2/C1=C\c1sc(Nc2ccc(O)cc2)nc1O,22% (inactive)

# From PubChem BioAssay (NCI)
